Screens (PubChem)
EP2 antag: inhibitors of human EP2 prostaglandin E2 receptor. C6 glioma cells expressing human EP2, cAMP TR-FRET; cells stimulated with saturating PGE2. inhibition, % at 25 µM. 260,000 tested, 0.52% active. AID 1422;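 active means percent inhibition above 40 after rounding to a whole number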;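 further: rat C6 glioma host cells with rolipram phosphodiesterase inhibitor present; the protocol text gives 20 µM as final concentration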
PG9 binder: binds the HIV-1 gp120 antibody PG9. TR-FRET gp120-PG9 antibody binding. inhibition, % at 6.7 µM. 360,000 tested, 0.43% active; in the data active means inhibition above about 8.5%
SKN-1 inh: C. elegans SKN-1 inhibition. inhibition, % at 21.8 µM. 360,000 tested, 0.49% active. AID 624304. C. elegans VP596 Pgst-4::GFP/RFP ratio, acrylamide-induced, 24 h;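 active means interference check ratio from 0.5 to 1.5 plus GFP to RFP signal ratio inhibition reaching or exceeding a fixed threshold, cut at about 30% in these data, passing the limit was not always enough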
EP2 mod: modulates human prostaglandin E2 receptor EP2 signaling. P43116. induction, % at 25 µM. 260,000 tested, 0.83% active. EP2-expressing cells, cAMP HTRF FRET, PGE2 co-stimulation;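 active means compounds whose cAMP rise, as percent of the full-agonist control response, exceeds 60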;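 further: rat C6 glioma line stably carrying human EP2 under a CMV promoter; the protocol text gives 20 µM as final concentration; 100% = response of wells given 1 µM PGE2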
RAM inhibit: inhibitors of the yeast RAM network; S. cerevisiae dse1pr::URA3 reporter, 5-FOA growth OD615, 2 d; analog-sensitive cbk1-as2 kinase mutant strain; 190,000 tested, 1.8% active; inhibition, % at 50 µM;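 active means inhibition above a set limit, 3 SD over mean compound inhibition, cut at about 8.4% in these data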;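 further: 0% = DMSO-only wells with no growth and 100% = 10 µM 1-NA-PP1 full growth; inhibition rescues growth on 5-FOA so higher OD means more RAM inhibition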
NR1D1 modulator: modulates human Rev-erb alpha binding to DNA; activity, % at 10 µM; 370,000 tested, 0.79% active; Rev-erbα–FITC-DNA binding, fluorescence polarization, 90 min; P20393;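 active means activity above about 14%, limit read from the data; passing the limit was not always enough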;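 further: 0% = DMSO wells with 35 nM protein and 100% = DMSO wells with 750 nM protein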
Target sequence (P20393 whole entry, looked up): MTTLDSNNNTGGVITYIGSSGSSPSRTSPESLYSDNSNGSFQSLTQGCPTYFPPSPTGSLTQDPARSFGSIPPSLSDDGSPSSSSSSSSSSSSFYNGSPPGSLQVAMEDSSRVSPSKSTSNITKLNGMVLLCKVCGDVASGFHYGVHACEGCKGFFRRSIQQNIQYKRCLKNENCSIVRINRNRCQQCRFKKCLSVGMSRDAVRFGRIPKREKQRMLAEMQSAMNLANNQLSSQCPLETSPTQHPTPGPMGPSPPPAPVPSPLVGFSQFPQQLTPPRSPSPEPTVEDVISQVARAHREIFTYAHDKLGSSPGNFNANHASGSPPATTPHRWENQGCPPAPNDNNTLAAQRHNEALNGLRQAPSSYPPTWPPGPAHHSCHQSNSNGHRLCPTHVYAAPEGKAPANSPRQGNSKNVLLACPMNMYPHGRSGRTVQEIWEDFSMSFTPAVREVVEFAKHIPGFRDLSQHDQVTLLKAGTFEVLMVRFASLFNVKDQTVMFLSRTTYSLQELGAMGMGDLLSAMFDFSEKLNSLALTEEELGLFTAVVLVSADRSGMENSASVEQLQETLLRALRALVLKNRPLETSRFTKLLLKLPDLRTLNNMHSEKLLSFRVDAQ
* = called active by the depositor; . = no result shown. In the library only some 2.9% were active in any assay of this set; here they are far more common.

SMILES	EP2 antag	PG9 binder	SKN-1 inh	EP2 mod	RAM inhibit	NR1D1 modulator
CCOc1ccc(/C=C/C(=O)c2ccc(-c3ccccc3)cc2)cc1	5	-1	-5	-22	8.9*	3
C=CCn1c(SCC(=O)Nc2sccc2C(N)=O)nc2sc(CC)cc2c1=O	2	1	-2	-52	8.5*	-2
CC(C)CCNC(=O)c1cnn2c(C(F)(F)F)cc(-c3ccco3)nc12	6	-2	44*	37	3	1
CCCCCCOC(=O)CCc1c(C)nc(N)[nH]c1=O	11	1	2	20	2	9
COC(=O)c1cccc(Nc2cc(C)nc(-c3ccccc3O)n2)c1	17	0	13	-12	5	12
CC1=C(C(=O)OCc2ccccc2)C(c2cccc([N+](=O)[O-])c2)NC(=O)N1CCCCCC(=O)O (configuration not stated)	9	-2	6	34	11*	2
O=C1C=C(NCCc2cc(Br)c(O)c(Br)c2)C(=O)c2ncccc21	104*	-5	20	-49	.	-11
CC(c1nc2ccccc2[nH]1)n1c(=O)c(-c2cccnc2)nc2ccccc21 (configuration not stated)	.	1	-14	.	.	2
CCC(=O)Nc1nc(CC(=O)Nc2ccccc2OC)cs1	18	1	35*	24	1	-2
COC(=O)/C=C1/C(=O)N(C(C)=O)c2ccccc21	71*	.	.	-51	.	.
Cc1cc2ccccc2n1CCNC(=O)Cc1cccc2ccccc12	13	-7	56	-26	6	-8
CC(C)(CSc1ncccn1)NS(=O)(=O)c1ccc(Cl)cc1	9	.	.	16	.	.
COc1ccccc1C1(O)CCN(CC(O)c2ccc(C(C)(C)C)cc2)CC1 (configuration not stated)	9	.	.	-79	.	.
COc1cc2c(cc1OC)C(C1C(=O)CCCC1=O)N(C(=O)CCl)CC2 (configuration not stated)	0	1	4	4	0	-5
CCCCc1c(C)nc2ccc(Br)cc2c1SCCC#N	12	.	.	56	0	.
CC(C)(C)NC(=O)C(c1ccc(O)cc1)N(C(=O)C1COc2ccccc2O1)c1cccc(O)c1 (configuration not stated)	6	.	.	-27	.	.
CCCCCCCCCCCCCCCC[n+]1ccc(/C=N/O)cc1	1	0	43*	-2	2	6
O=C1c2ccccc2-c2ccc(N(Cc3ccc(Br)cc3)Cc3ccc(Br)cc3)cc21	47*	.	.	18	.	.
CCc1cc2cc(C)cc(C)c2nc1SCC(=O)Nc1cc(OC)ccc1OC	11	.	.	11	.	.
O=C(NCCCO)/C(=C/c1ccc(-c2cccc([N+](=O)[O-])c2)o1)NC(=O)c1ccccc1	6	-5	-10	-3	8.5*	4
CC1=Nc2ccccc2/C1=C\c1nc(-c2ccc(F)cc2)oc1O	2	-3	6	10	8.6*	3
CC(C)(C)NC(=O)C(c1ccco1)N(C(=O)Cn1nnc(-c2ccc(F)cc2)n1)c1cccc(F)c1 (configuration not stated)	.	-1	23	6	9.2*	2
Cc1ccc(/C=C/C(=O)NC(=S)Nc2ccc(S(=O)(=O)Nc3cc(C)on3)cc2)cc1	83*	-11	-6	-111	.	11
Cc1cc(NC(=O)CN2CCC(n3nnc4cc(C(F)(F)F)ccc43)CC2)no1	1	1	-2	23	1	-4
N#Cc1c(N)sc(=S)c2c1CCCC2	64*	0	-4	14	1	4
SMILES	EP2 antag	PG9 binder	SKN-1 inh	EP2 mod	RAM inhibit	NR1D1 modulator
Clc1cccc(-c2nc3nc4ccccc4nc3n2Cc2ccccc2)c1	7	1	0	49	3	21
CCOCc1nnc(NC(=O)c2c(Cl)cccc2Cl)s1	10	.	.	-34	.	.
COCCN(C(=O)c1ccc(-c2ccc(Cl)cc2)o1)c1c(N)n(CC(C)C)c(=O)[nH]c1=O	.	0	2	.	.	-5
CC(C)NC(=O)/C(=C\c1cccs1)NC(=O)c1ccccc1	9	.	.	-14	.	.
Cc1c(-c2ccc(F)cc2)nc(N)c(C#N)c1-c1cccnc1	7	2	4	-27	.	0
O=C(Nc1cnn(Cc2ccc(F)cc2)c1)c1cc2nc(-c3ccco3)cc(C(F)(F)F)n2n1	-2	0	1	10	9.5*	6
COc1ccc(CC(=O)n2nc(-c3ccccc3)nc2NCc2ccco2)cc1	.	1	-10	13	10*	-2
O=C(OC1CCCCC1)c1ccc2c(c1)C1C=CCC1C(C(=O)O)N2 (configuration not stated)	.	.	.	8	11*	.
CCOC(=O)C1=C(C)N(CCCCCC(=O)O)C(=O)NC1c1ccccc1OS(=O)(=O)c1ccc(C)cc1 (configuration not stated)	13	0	-4	.	.	-3
O=C(CN1CCCCC1)N1c2ccccc2Oc2ccccc21	10	1	12	22	2	-4
O=C(CN1C(=O)[C@@H]2CCCN2C(=O)c2ccccc21)Nc1ccc2c(c1)OCO2	4	.	.	-4	.	.
COc1ccc(Nc2cc(NCCCO)c([N+](=O)[O-])c3nonc23)cc1	.	-3	1	.	.	1
FC(F)(F)C1=CC(c2ccc(Cl)cc2)=NCCN1	7	-1	36*	-11	1	3
CCc1cc2cc3c(cc2nc1SCC(=O)Nc1cc(OC)ccc1OC)OCO3	8	.	.	39	.	.
Clc1ccccc1CN(CCCn1ccnc1)Cc1ccnn1C1CCCCO1 (configuration not stated)	3	.	.	28	.	.
CC(C)(C)c1ccc(C2=CSC3=NCCN23)cc1	.	0	48*	.	.	0
Cc1cccc(C(=O)OCC(=O)N2CCCCCC2)c1O	.	1	-6	.	.	5
C(=C\c1ccc2ccccc2n1)/c1ccccc1	5	0	84*	16	.	4
COc1ccc(Nc2ccc3c(c2)=NC2(CCCCC2)[N+]=3[O-])cc1	4	-46	25	-39	8.9*	.
COc1ccc2oc(C(=O)Nc3ccc(N4CCOCC4)cc3)c(C)c2c1	.	-1	12	.	.	-5
Cc1cc(SCC(=O)N2C(C)CCCC2C)nc2ccccc12 (configuration not stated)	10	.	.	45	.	.
CCOC(=O)c1cc(CC)sc1NC(=O)c1cccc(N2C(=O)CCC2=O)c1	6	0	-3	46	3	-2
CCOc1ccc(-n2c(SCC(=O)Nc3ccccc3Cl)nnc2-c2ccco2)cc1	12	.	.	33	.	.
CCCCSc1nc(C)nc2c1c(=O)n(C)c(=O)n2C	10	-1	17	63*	2	1
